Compounds without any hit were thinned out: in the full panel of roughly 79,000, 15% have a hit. Rule as the data show it: active = growth inhibition above about 70%; inactive = the rest.
Legend:
[1] = NCI Yeast Anticancer Drug Screen. Data for the rad50 strain (AID 155);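 also: 0% = growth of vehicle-only cultures of the same strain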; details: S. cerevisiae rad50 strain growth inhibition; at 50.0 µM; hits give high values
Outline: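 Compounds were tested on a yeast strain with an engineered DNA damage repair alteration; the reported value is growth inhibition normalised to vehicle treatment.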

[2] = NCI Yeast Anticancer Drug Screen. Data for the mec2-1 strain (AID 157); details: S. cerevisiae mec2-1 strain, at 50.0 µM, hits give high values
Outline: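 Growth inhibition is read against vehicle-treated controls after compound exposure of the mec2-1 yeast strain, which is defective in DNA damage repair or cell cycle control.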

[3] = NCI Yeast Anticancer Drug Screen. Data for the sgs1 mgt1 strain (AID 161);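 also: 0% = growth of cultures given vehicle only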; details: S. cerevisiae sgs1 mgt1 strain, at 50.0 µM, hits give high values
Outline: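 Yeast cells carrying a defined DNA-repair defect were exposed to test compounds. Growth inhibition was measured relative to vehicle-treated controls.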

[4] = NCI Yeast Anticancer Drug Screen. Data for the cln2 rad14 strain (AID 165);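 also: 0% = growth equal to vehicle treated cultures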; details: S. cerevisiae cln2 rad14 strain, at 50.0 µM, hits give high values
Outline: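 Growth inhibition, relative to vehicle-treated controls, is the read-out. The test organism is a yeast strain with defined genetic alterations, cln2 rad14.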

[5] = NCI Yeast Anticancer Drug Screen. Data for the bub3 strain (AID 167); details: S. cerevisiae bub3 mutant strain, at 50.0 µM, hits give high values
Outline: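 Growth of a checkpoint-deficient yeast mutant is measured after compound exposure. Values represent inhibition relative to vehicle.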

[6] = NCI Yeast Anticancer Drug Screen. Data for the mlh1 rad18 strain (AID 175); details: S. cerevisiae mlh1 rad18 strain growth inhibition; at 50.0 µM; hits give high values
Outline: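 Cells of a genetically altered yeast strain, deficient in DNA damage repair, were treated with compound. Their growth was then compared with that of vehicle-treated cultures to give inhibition.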

Measured: growth inhibition

CN(C)CCC(O)(c1ccccc1)C(O)(CCN(C)C)c1ccccc1 (stereo unspecified)
inactive: [1] -3.15% | [2] -14.8% | [3] -8.45% | [4] -8.85% | [5] -13.8% | [6] -16.4%

NNC(=O)c1n[nH]n(N)c1=S
inactive: [1] 22.6% | [2] 25.1% | [3] 10.9% | [4] -8.65% | [5] -8.65% | [6] 24.2%

CC(=O)CC(=O)CC(C)C.CC(=O)CC(=O)CC(C)C.[Cu]
inactive: [1] 17.2% | [2] 17.5% | [3] 6.25% | [4] -16.1% | [5] -3.2% | [6] 37.7%

CC(=O)Nc1ccc(N=Nc2cccc(C)c2)cc1C
inactive: [1] -1.6% | [2] -1.6% | [3] 10.1% | [4] -13.1% | [5] 2.4% | [6] -7.2%

O=[N+]([O-])c1ccc(F)c(Cl)c1
inactive: [1] -10.7% | [2] -25.1% | [3] -1.6% | [4] 4.55% | [5] 9.3% | [6] -7.25%

COc1ccccc1NC(=O)NCCN1CCCC1
inactive: [1] -2.15% | [2] 8.1% | [3] 31.1% | [4] -8.9% | [5] 9.45% | [6] 5.3%

N#CC(C#N)c1c(F)c(F)c(C(F)(F)F)c(F)c1F
inactive: [1] 10.4% | [2] -4.6% | [3] 34.9% | [4] -8.95% | [5] -9.9% | [6] -0.65%

Cc1cccc(-c2cc(=O)c3cccnc3[nH]2)c1
inactive: [1] 2.05% | [2] -1.45% | [3] 9.35% | [4] 4.05% | [5] -13% | [6] 1.25%

CCOC(=O)CN/N=C(\N)CSS(=O)(=O)O
inactive: [1] -5.25% | [2] -17.4% | [3] -2.05% | [4] 13.3% | [5] 9.65% | [6] 3.05%

Cc1cccc(CN(C)Cc2cc(Cl)cc(C)c2O)c1O
inactive: [1] 14.8% | [2] -1.6% | [3] 1.1% | [4] -36% | [5] -1.25% | [6] 4.15%

c1cc2c3c(c1)ccc1cccc(c13)CC2
inactive: [1] 4.45% | [2] -34.1% | [3] 3.3% | [4] 1.5% | [5] -22.8% | [6] 13.9%

COC(=O)[C@@H]1CCC(/C(C#N)=C2/CC[C@@H](C(=O)OC)N2)=N1
inactive: [1] 8.45% | [2] 12.6% | [3] 1.2% | [4] -5.1% | [5] 13.2% | [6] 11.1%

CC(C)CCc1c(N)nc(N)[nH]c1=O
inactive: [1] 6.8% | [2] -13.6% | [3] -8.6% | [4] -42% | [5] 1% | [6] 3.75%

COc1ccc2nc(NC(=O)C(=O)NNC(=O)c3ccncc3)sc2c1
inactive: [1] -24.5% | [2] -24% | [3] -10.1% | [4] 21.1% | [5] -22.9% | [6] -14.7%

C=Nc1ccc(C)cc1
inactive: [1] 6.7% | [2] -14.8% | [3] -12% | [4] -15.7% | [5] -2.7% | [6] -18.4%

COc1cc2c(cc1OC)C(=O)/C(=C/c1ccccc1)C2
inactive: [1] -16.4% | [2] -0.85% | [3] -6.4% | [4] 15.2% | [5] 36% | [6] 9.6%

O=[N+]([O-])c1cc(C2ON=C(c3ccccc3)N2C23CC4CC(CC(C4)C2)C3)ccc1Cl (stereo unspecified)
inactive: [1] -9.1% | [2] 10.2% | [3] 2.7% | [4] 16% | [5] -0.85% | [6] -8.2%

Cn1c2ccccc2c2c3c(ccc21)C(=O)c1ccccc1C3=O
inactive: [1] 6.85% | [2] -3.9% | [3] 7.15% | [4] -62.6% | [5] 8.2% | [6] -2.5%

CCOC(=O)c1cc(C)nc(Cl)c1C#N
inactive: [1] 6.3% | [2] 12.8% | [3] 7.9% | [4] 13.7% | [5] 21.1% | [6] 12.4%

O=S1(=O)CS(=O)(=O)OCCCCO1
inactive: [1] 10.2% | [2] -5.75% | [3] 4.9% | [4] 13.3% | [5] -9.05% | [6] 7.85%

Nc1nc(-c2ccccc2)nc(-c2ccccc2)n1
inactive: [1] -2.95% | [2] -7.05% | [3] -8.4% | [4] -14.2% | [5] -21.7% | [6] -16.4%

O=C(c1ccccc1O)N1CCCCC1
inactive: [1] 32.1% | [2] 25.2% | [3] 12.5% | [4] 13.9% | [5] 16.6% | [6] 11.3%

O=CNC1(c2ccccc2)CCCCC1
inactive: [1] 2% | [2] -37% | [3] -12.2% | [4] 16.4% | [5] 4.6% | [6] 4.85%

Cc1cccc(C)c1NC(=O)C(=O)CC(=O)CO
inactive: [1] -9.45% | [2] -18.3% | [3] 14.1% | [4] 10.8% | [5] 21% | [6] -6.25%

CC(=NCCN=C(C)c1ccccc1O)c1ccccc1O.[Cu]
inactive: [1] -17.9% | [2] -8.05% | [3] 2.25% | [4] -23.6% | [5] -6.15% | [6] -8.55%

O=C1C2=C(CCCC2)Nc2cccc3ncn1c23
inactive: [1] -25.9% | [2] -39% | [3] -56.8% | [4] -20.4% | [5] -38.4% | [6] -40.2%

CCOC(=O)CCC(N)C(N)=O (stereo unspecified)
inactive: [1] 28.2% | [2] -6.45% | [3] 16% | [4] 8.65% | [5] 11.4% | [6] 23.9%

Cc1cccc(C(C)C)c1NC(=O)/C(Cc1c([N+](=O)[O-])cccc1[N+](=O)[O-])=N/NC(=O)CC#N
inactive: [1] -0.15% | [2] -3.6% | [3] 13.8% | [4] 11.2% | [5] -23.2% | [6] 4.8%

CC(=O)Nc1ccc2ccc3ccccc3c2c1
inactive: [1] 37% | [2] 9.25% | [3] 15.8% | [4] -19.1% | [5] -4.35% | [6] 23.7%

O=C1C(Br)=C(c2ccccc2)C(c2ccccc2)=C1c1ccccc1
inactive: [1] 45.6% | [2] 25.9% | [3] 51% | [4] 21.9% | [5] 22.7% | [6] 55%

Cc1ccc(C(c2ccc(C)c(C)c2)C(O)C(O)C(O)C(O)CO)cc1C (stereo unspecified)
inactive: [1] -4.8% | [2] -2.6% | [3] -2.9% | [4] 1.6% | [5] -6.05% | [6] -18.4%

CC(=O)N1CCOCC1
inactive: [1] 23.1% | [2] 1.55% | [3] 11.1% | [4] -28.6% | [5] -1.8% | [6] 21.1%

COc1nc2ccccc2c(=O)[nH]1
inactive: [1] -6.7% | [2] -5.2% | [3] -6.05% | [4] 0.1% | [5] 2% | [6] 6.5%

O=C1C2Cc3ccccc3CN2C(=O)N1CN1CCN(CN2C(=O)C3Cc4ccccc4CN3C2=O)CC1 (stereo unspecified)
inactive: [1] -13.1% | [2] -0.05% | [3] -16.6% | [4] -10.9% | [5] -28.6% | [6] -5.8%

O=C(O)CCCCC1CCCC1
inactive: [1] 43.4% | [2] 8.3% | [3] 12.2% | [4] 5.25% | [5] 18.5% | [6] 56.4%

Cc1cn(C2CC(O)C(CO)O2)c(=O)nc1NCC12CC3CC(CC(C3)C1)C2 (stereo unspecified)
inactive: [1] -1.7% | [2] 11.8% | [3] -1.1% | [4] -1.1% | [5] -0.8% | [6] -2.25%

CCC1C(C)(C)c2cc(C)c(C(C)=O)cc2C1(C)C (stereo unspecified)
inactive: [1] -8.1% | [2] -8.75% | [3] 7.15% | [4] -49.5% | [5] 25.6% | [6] -3.75%

CNC(=O)OCc1c(COC(=O)NC)c(C)n(-c2ccc(OC)cc2)c1C
inactive: [1] 20.9% | [2] 3.55% | [3] 42.1% | [4] 15.8% | [5] 31.3% | [6] 42.8%

c1ccc2c(c1)OCCOCCOc1ccccc1OCCO2
inactive: [1] -3.6% | [2] 0.4% | [3] 0.95% | [4] 17.8% | [5] -6.5% | [6] -3.65%

O=C1OC(=O)c2ccc([N+](=O)[O-])c3c(C(=O)O)ccc1c23
inactive: [1] 5.1% | [2] -19.2% | [3] -22.9% | [4] -1.65% | [5] 2.55% | [6] 2.85%

COc1ccc(NC(=O)NNS(=O)(=O)c2ccc(C)cc2)cc1
inactive: [1] 10.1% | [2] 6.15% | [3] 6.6% | [4] 4.9% | [5] 13.9% | [6] -36.9%
